# PubChem BioAssay (Tox21)
# “And” between values parts separate entries of the source, which are not always exact repeats. Equal values may be shown once. Records with an inconclusive call do not appear. A call without a number means that no potency is given here. Where a structure was tested more than once in an assay, its records may differ in their call. The source made the active and inactive calls. The call rests on the fitted dose curve; in most records, active means well fitted inhibition curve with a large enough effect in the repeat runs; inconclusive means weak or mixed curves; inactive means no such curve, though single readings can be large or run the other way.
# Target: Cytochrome P450 2D6 (Homo sapiens) (UniProt P10635)
# Assay: Cytochrome P450 Family 2 Subfamily D Member 6 (CYP2D6) small molecule antagonists: luciferase reporter qHTS assay (AID 1671196); further: nearly all actives have a fitted effect of over 50% in size
# Conditions: P450-Glo CYP2D6 enzyme assay, luciferin luminescence, 1 h; series mostly up to 115 µM
# Source text: U.S. Tox21 Program National Center for Advancing Translational Sciences [NCATS] U.S. Environmental Protection Agency [EPA] National Institutes of Environmental Health Sciences [NIEHS] National Toxicology Program [NTP] U.S. Food and Drug Administration [FDA] Tox21 Assay Overview: Cytochrome P450 (CYP) enzymes are membrane-bound hemeproteins that play a key role in metabolism of drugs and xenobiotics. Evaluation of the effect of chemicals on CYP isozymes is useful to minimize the adverse drug reactions and toxicities in drug development process. Tox21 chemicals were tested for their effect on CYP enzyme activities by using P450-Glo (TM) screening systems (Promega Corporation, Madison, WI). These systems provide a luminescent method containing proluciferin substrates and are converted to luciferin products by CYP isozymes. The luciferin products formed are detected with a luciferin detection reagent, and the amount of light produced is proportional to CYP activity. P450-Glo (TM) CYP2D6 screening system (Catalog. No. V9890) was used to detect the compounds that interfere in CYP2D6 activity.
# Tox21 Assay Protocol Summary: Two ul of enzyme-substrate mix was dispensed into medium binding white/solid 1536-well plates (Greiner Bio-One North America Inc., Monroe, NC) using a BioRaptr Flying Reagent Dispenser (FRD, Beckman Coulter, Brea, CA). […] The assay plates were incubated at room temperature for 10 min. Then 2 ul of NADPH regeneration solution was added to each well of the assay plates using an FRD and incubated at room temperature for 1 h. The reaction was stopped by adding 4 ul of detection reagent using an FRD and after 20 min incubation at room temperature the luminescence signal was measured using a ViewLux plate reader (Perkin Elmer, Shelton, CT). Data were expressed as relative luminescence units.
# Potency means the concentration at half of the fitted maximal effect.
# Sequence of Cytochrome P450 2D6 (Homo sapiens) (P10635 whole entry, looked up): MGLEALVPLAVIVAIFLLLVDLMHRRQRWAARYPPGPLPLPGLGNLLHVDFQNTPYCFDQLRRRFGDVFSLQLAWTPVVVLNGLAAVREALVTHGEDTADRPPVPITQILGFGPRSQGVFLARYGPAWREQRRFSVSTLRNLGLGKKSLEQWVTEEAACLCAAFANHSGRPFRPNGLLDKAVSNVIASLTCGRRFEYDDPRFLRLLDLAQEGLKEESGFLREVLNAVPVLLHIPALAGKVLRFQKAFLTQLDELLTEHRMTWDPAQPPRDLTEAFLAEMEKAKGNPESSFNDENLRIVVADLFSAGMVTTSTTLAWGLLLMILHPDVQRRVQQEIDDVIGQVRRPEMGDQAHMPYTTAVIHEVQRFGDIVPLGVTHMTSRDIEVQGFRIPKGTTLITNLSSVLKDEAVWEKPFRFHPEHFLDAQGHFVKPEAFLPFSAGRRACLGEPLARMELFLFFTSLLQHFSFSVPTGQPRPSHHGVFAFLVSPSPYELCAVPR
row,Compound,Potency
1,C[C@]12CC[C@H]3[C@@H](CCC4=CC(=O)CC[C@@H]43)[C@@H]1CC[C@@H]2OC(=O)CCC1CCCCC1,inactive
2,Cc1cc(=O)[nH]o1,inactive
3,CO/N=C(/C(=O)OC)c1ccccc1COc1ccccc1C,inactive
4,c1ccc(CN2CCNCC2)cc1,17.2 µM (active)
5,CCOC(=O)C(Cl)C(C)=O (stereo not given),inactive
6,Nc1nc(=S)[nH][nH]1,44.8 µM (active)
7,CC(C)(Cl)[N+](=O)[O-],inactive
8,Oc1ccc(Cl)c(Cl)c1Cl,inactive
9,CCOC(=O)[C@]1(c2ccccc2)Oc2ccccc2[C@@H]1N,0.2 µM (active)
10,O=C(Nc1ccccc1)Nc1cnns1,31.7 µM (active)
11,O=C(NCc1cccnc1)Nc1ccc([N+](=O)[O-])cc1,35.6 µM (active)
12,CCC(Cl)CCl (stereo not given),inactive
13,CCOc1nc(F)cc2nc(S(=O)(=O)Nc3c(Cl)cccc3Cl)nn12,inactive
14,COc1cc(Cl)c(OC)cc1Cl,inactive
15,COc1ccc(-c2ccccc2)cc1NNC(=O)OC(C)C,0.83 µM (active)
16,CCC(C)(NC(=O)c1cc(Cl)c(C)c(Cl)c1)C(=O)CCl (stereo not given),35.8 µM (active)
17,CC(Cl)C(C)Cl (stereo not given),inactive
18,ClCCCCBr,inactive
19,CCO[C@H]1O[C@@H]2OC3(C)CC[C@H]4[C@H](C)CC[C@@H]([C@H]1C)[C@@]24OO3,inactive
20,N#C/C(N)=C(/N)C#N,inactive

row,Compound,Potency
1,C=CC(=O)OCC(C)O (stereo not given),inactive
2,CCn1cc[n+](C)c1,inactive and 507 nM (active) and 34.7 µM (active)
3,Cc1ccccc1C(=O)Nc1cccc(OC(C)C)c1,inactive
4,O=S1(=O)OC(c2cc(Br)c(O)c(Br)c2)(c2cc(Br)c(O)c(Br)c2)c2ccccc21,58 µM (active)
5,COc1nn(C(=O)NS(=O)(=O)c2ccccc2OC(F)(F)F)c(=O)n1C,inactive
6,CCOP(O)OCC,inactive
7,Cc1ccccc1CCl,inactive
8,ClP(Cl)(Cl)(Cl)Cl,inactive
9,CC(=O)[C@H]1CC[C@H]2[C@@H]3CC[C@H]4C[C@](C)(O)CC[C@]4(C)[C@H]3CC[C@]12C,inactive
10,CCCN(CC1CC1)c1c([N+](=O)[O-])cc(C(F)(F)F)cc1[N+](=O)[O-],inactive
11,CCCCOC(=O)c1ccccc1C(=O)OCc1ccccc1,inactive and 71 µM (active)
12,Brc1ccccc1,inactive
13,CC(=O)C(C)(C)C,inactive
14,O=[N+]([O-])C(Br)(CO)CO,inactive
15,II,28.3 µM (active)
16,ClC=C(Cl)Cl,inactive
17,IC(I)=C(I)I,inactive
18,ClCc1cccc(Cl)c1,27.5 µM (active)
19,C=CCC1([C@H](C)CCC)C(=O)NC(=O)NC1=O,inactive
20,CC(C)N(C(=O)COc1nnc(C(F)(F)F)s1)c1ccc(F)cc1,inactive
